Source: PubChem BioAssay
Methyltransferases – Primary Screen for Target Class Profiling of Small Molecule Inhibitors of Methyltransferases; 25,000 tested, 3.9% active; calls only at 40 µM; purified enzyme, MTase-Glo SAH luminescence; hits give low values; AID 1745853, 2022; call rule not given here
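Each enzyme was assayed with SAM and its substrate. SAH formation detected by MTase-Glo luminescence; single-point 40 uM screen[…].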
* = called active by the depositor; i = inactive; + = active, no number; ! = not confirmed by another sample. This excerpt belongs to a sample that is enriched for hits. % is set by controls: 0 for no effect and ±100 for the full control effect.

SMILES	Methyltransferases
CCCN1C(=O)c2c(C(=O)NCCc3ccccc3)ncn2CC1(C)C(=O)NCc1ccc(OC)cc1 (stereo unspecified)	i
CC1=C(C(=O)OCc2ccccc2)C(c2ccc(-c3ccccc3)cc2)NC(=O)N1CCCCCC(=O)O (stereo unspecified)	+
CC1(C(=O)NC2CCCCCC2)Cn2c(nc3ccccc32)C(=O)N1C1CCCCCC1 (stereo unspecified)	i
CC(C)(C)Sc1c(CC(C)(C)C(=O)O)n(Cc2ccc(Cl)cc2)c2ccc(OCc3ccc4ccccc4n3)cc12	+
CN1C(=O)c2cc(NC(=O)c3cccc(N(C)C)c3)ccc2N2CCN=C12	i
CCC(C)NC(=O)c1ccc2c(=O)n(C)c3nnc(SCC(=O)Nc4ccccc4C)n3c2c1 (stereo unspecified)	i
CC(C)OCCCNC(=O)c1ccc2c(=O)nc3c(-c4cccc(F)c4)n[nH]n3c2c1	i
CCOc1ccc(N(C(=O)c2cccnc2)S(=O)(=O)c2ccc3c(c2)n(C)c(=O)n3C)cc1	i
C[C@]1(C2CCCC2)Cc2cc(OCC(=O)O)c(Cl)c(Cl)c2C1=O	+
Nc1nc2ccc(Cl)cc2c2nc(-c3ccco3)nn12	i
Cc1ccccc1CSc1nnc2n(CC(C)C)c(=O)c3cc(F)ccc3n12	i
O=C(O)CCc1cccc(O[C@@H]2O[C@H](CO)[C@@H](O)[C@H](O)[C@H]2O)c1O	+
Cc1cc2c(cc3n2CC(C)(C(=O)NC2CCCCCCC2)N(C2CCCCC2)C3=O)o1 (stereo unspecified)	i
Cc1cc(C)cc(NC(=O)CCc2nnc3n(Cc4ccccc4Cl)c(=O)c4ccccc4n23)c1	i
Cc1ccc(N2C(=O)c3cc4oc(C)cc4n3CC2(C)C(=O)NC2CCCCCC2)cc1 (stereo unspecified)	i
COCCCN1C(=O)c2cc(-c3ccccc3)nn2CC1(C)C(=O)NCc1ccccc1OC (stereo unspecified)	i
CC(C)OCCCn1c(=O)c2ccccc2n2c(CCC(=O)NCCC3=CCCCC3)nnc12	i
CCc1c(-c2ccccc2)c(-c2ccccc2)nn1-c1ccccc1-c1cccc(OCC(=O)O)c1	+
CC(C)CCNC(=O)Cn1ccc2cc(S(=O)(=O)N3CCCC3)ccc21	i
CCOc1ccc(CNC(=O)c2cc3n(n2)CC(C)(C(=O)NCc2ccccc2)N(C)C3=O)cc1OC (stereo unspecified)	i
Cc1c[nH]c2ncnc(N3CCC(CN)(C(=O)Nc4cccc(OC(=O)N(C)C)c4)CC3)c12	+
CN1C(=O)c2cc(C(=O)NCCN3CCOCC3)nn2CC1(C)C(=O)NCc1ccccc1 (stereo unspecified)	i
CC1(C(=O)NC2CCCCCCC2)Cn2c(ccc2-c2ccco2)C(=O)N1CCc1cccs1 (stereo unspecified)	i
COc1ccc(CN2C(=O)c3cc4occc4n3CC2(C)C(=O)NC2CCCCCC2)cc1 (stereo unspecified)	i
CCOc1ccc(CN2C(=O)c3cc(-c4ccccc4)nn3CC2(C)C(=O)NCc2ccccc2OC)cc1 (stereo unspecified)	i
SMILES	Methyltransferases
Cc1ccc(CCNC(=O)CCCc2nnc3n4nc(-c5ccccc5)nc4c4ccccc4n23)cc1	i
c1ccc(CNc2nc(-c3ccccc3)no2)cc1	i
Cc1ccc(NC(=O)N2CCn3cccc3C2C(C)C)c(C)c1 (stereo unspecified)	i
Cc1ccc(CNC(=O)C2(C)Cn3nc(C(=O)NCc4cccc(C)c4)cc3C(=O)N2C)cc1 (stereo unspecified)	i
CCOc1ccc(CCN2C(=O)c3ccc(-c4ccco4)n3CC2(C)C(=O)NCc2ccccc2)cc1OCC (stereo unspecified)	i
CC1(C(=O)NC2CCCC2)Cn2c(cc3ccccc32)C(=O)N1Cc1ccccc1 (stereo unspecified)	i
COc1cc(N2CCN(C)CC2)ccc1Nc1nccc(-c2cn(C)c3cnccc23)n1	i
Cc1ccc(NC(=O)Cn2c(=O)oc3cc(S(=O)(=O)N4CCCC4)ccc32)cc1Cl	i
COc1ccc(CNC(=O)CCn2ccc3cc(S(=O)(=O)N4CCCCC4)ccc32)cc1	i
COC(=O)c1cc2n(n1)CC(C)(C(=O)NC1CCCCC1)N(c1cc(OC)cc(OC)c1)C2=O (stereo unspecified)	i
CC(C)CCNC(=O)C1(C)Cn2nc(C(=O)NCc3ccccc3Cl)cc2C(=O)N1C (stereo unspecified)	i
CC(C)(O)c1ccccc1CC[C@@H](SCC1(CC(=O)O)CC1)c1cccc(/C=C/c2ccc3ccc(Cl)cc3n2)c1	+
N#Cc1cc(-c2ccnc(Nc3ccc(N4CCOCC4)cc3)n2)ccc1OC1CCOCC1	i
CCCc1cc2c(-c3ccccc3)cc(=O)oc2cc1OCc1ccc(C(=O)OC)o1	i
OCCc1ccc(O[C@@H]2O[C@H](CO)[C@@H](O)[C@H](O)[C@H]2O)c(O)c1	i
CC1(C(=O)NCc2ccc(F)cc2)Cn2cnc(C(=O)Nc3ccc4c(c3)OCCO4)c2C(=O)N1C1CC1 (stereo unspecified)	i
CCOc1ccccc1CN1C(=O)c2c(C(=O)OC)ncn2CC1(C)C(=O)NCc1ccccc1 (stereo unspecified)	i
COc1ccc2c(c1)c(CN1C[C@@H](CO)[C@H](c3nc(C)no3)C1)cn2C	i
Cc1cc(C)cc(NC(=O)Cn2nc3n(C(C)C)c(=O)c4ccc(C(=O)NCC(C)C)cc4n3c2=O)c1	i
N#CC(=C(\N)Sc1ccccc1N)/C(C#N)=C(/N)Sc1ccccc1N	+
COCCOc1ccc2c(c1)ncn2-c1ccc2cccc(N3CCC(N)CC3)c2n1	+
COc1cccc(CN2C(=O)c3ccc(-c4ccccc4)n3CC2(C)C(=O)NC2CCC(C)CC2)c1 (stereo unspecified)	i
C[C@@H]1C[C@H](C)CN(CCC(=O)Nc2ccc(Br)cc2)C1	i
C=CCc1ccc(O[C@@H]2O[C@H](CO)[C@@H](O)[C@H](O)[C@H]2O)c(O[C@@H]2O[C@H](CO)[C@@H](O)[C@H](O)[C@H]2O)c1	i
O=C(O[C@H]1[C@H](Oc2ccc(O)cc2CO)O[C@H](CO)[C@@H](O)[C@@H]1O)c1ccccc1	i
C=CC(=O)Nc1cccc(Nc2nc(Nc3ccc(OCCOC)cc3)ncc2F)c1	+
CCC(C)NC(=O)c1ccc2c(=O)n(C)c3nnc(SCc4ccc(N5CCCC5=O)cc4)n3c2c1 (stereo unspecified)	i
C=C1C(=O)O[C@@H]2C3=C(C)CCC[C@]3(C)CC[C@@]12O	+
CCn1cc(-c2ccc(Cl)cc2)cc1C(=O)N1CCN(c2ccccn2)CC1	i
